# Compound activity as filed in PubChem BioAssay.
# This is a sample that favours compounds with a hit; in the whole collection about 8% have one here.
# VP16 counter: inhibits Gal4-VP16 luciferase reporter, ROR gamma counter-screen. Potency, µM (series often up to 53.6 µM), without a hit: at the highest dose activity, negative = inhibition, hits mostly inhibitors. 310,000 tested, 3.5% active. Drosophila S2 Gal4-VP16 UAS-luciferase, luminescence, 20 h. AID 2546;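 also: Gal4-VP16 expression switched on by copper sulfate through the metallothionein promoter; potency is read from the fitted curve at half-maximal effect; nearly all actives have a fitted effect of over 50% in size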
# TSHR antag: antagonists of human thyroid stimulating hormone receptor; P16473; TSHR-expressing cells, TSH-stimulated cAMP HTRF, 2 h; active compounds read low; activity change, negative = inhibition, % at 11.5 µM; 330,000 tested, 0.2% active;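 active = activity change below a set negative limit, meaning inhibition stronger than a set level, cut at about -70% in these data; inconclusive = activity change between two set negative limits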
#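 TSHR-expressing cells were treated with compounds, then stimulated with TSH at EC80 (4nM final) for 2 hours at 37 deg C. Cellular cAMP was measured by HTRF competition between lysate cAMP and cAMP-d2 for a cryptate-labelled anti-cAMP antibody.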
# ELG1 DNA repair: inhibitors of ELG1-dependent DNA repair in HEK293T cells. 330,000 tested, 2.3% active. HEK293T ELG1-luciferase reporter, luminescence, 16 h; DNA damage induced by 5-fluorouridine. Potency, µM (series often up to 46.1 µM), for the others: at the highest dose activity change, negative = inhibition, hits mostly inhibitors; also: potency is read from the fitted curve at half-maximal effect; nearly all actives have a fitted effect of over 55% in size
#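 Reporter activity after DNA damage by 5-fluorouridine is monitored. Compound-treated cells incubate 16 hr at 37 °C, then ONE-Glo is added for 30 min before luminescence reading.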
# RORgamma inh: ROR gamma (mouse) transcription inhibition. Potency, µM (highest dose often 53.6 µM), for inactives: at the highest dose activity change, negative = inhibition, usual class: inhibitors. 310,000 tested, 5.4% active. Drosophila S2 Gal4-RORgamma UAS-luciferase reporter, 20 h; also: potency is read from the fitted curve at half-maximal effect; nearly all actives have a fitted effect of over 60% in size
# Target sequence (P51450 whole entry, looked up, the tested form may be a part): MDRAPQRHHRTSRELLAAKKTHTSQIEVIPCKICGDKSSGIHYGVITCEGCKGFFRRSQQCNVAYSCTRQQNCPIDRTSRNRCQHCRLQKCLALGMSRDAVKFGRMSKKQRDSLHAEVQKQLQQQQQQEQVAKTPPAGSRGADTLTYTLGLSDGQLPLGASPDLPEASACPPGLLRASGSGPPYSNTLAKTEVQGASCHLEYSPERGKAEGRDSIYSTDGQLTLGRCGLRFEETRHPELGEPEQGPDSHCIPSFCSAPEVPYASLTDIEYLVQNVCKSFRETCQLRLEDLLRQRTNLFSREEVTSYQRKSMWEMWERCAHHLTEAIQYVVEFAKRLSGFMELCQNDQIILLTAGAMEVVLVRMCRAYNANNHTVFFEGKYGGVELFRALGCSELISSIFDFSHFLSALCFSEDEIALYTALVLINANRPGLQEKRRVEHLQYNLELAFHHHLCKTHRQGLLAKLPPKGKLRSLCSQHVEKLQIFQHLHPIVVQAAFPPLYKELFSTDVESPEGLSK
#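 Drosophila S2 cells stably expressing Gal4-DBD/mouse RORγ fusion under metallothionein promoter plus UAS-luciferase; compound 1 h, then 700 uM CuSO4 induction for 20 h at ambient temperature; inhibition read as reduced luminescence.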
# FBPA coupling cs: counter-screen for Giardia aldolase inhibitors: coupling enzyme system; AID 2472; activity change, negative = inhibition, % at 58.2 µM, hits read low; 290,000 tested, 0.67% active; coupling enzyme system counterscreen, AmpLite Red fluorescence; in the data active = activity change below about -30%
#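 Activity here indicates interference with the coupling reaction, not aldolase inhibition. Compounds at 57.5 uM final met coupling enzymes for 10 min at RT; substrate and AmpLite Red detection followed, with a 525/598 nm fluorescence read after 20 min.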
# An asterisk follows results filed as active; u = inconclusive; x = no result shown; [ ] = remark or other dose. Unless noted, calls follow the shape of the dose curve; as a rule, active = well fitted curve in the direction sought with a large enough effect; inconclusive = small, poorly fitted or top-dose-only effect, or another doubt; inactive = no such curve, though single readings can be large; an effect the other way counts as inactive or inconclusive. % is scaled to controls: 0 for no effect and ±100 for the full control effect.
SMILES,VP16 counter,TSHR antag,ELG1 DNA repair,RORgamma inh,FBPA coupling cs
Cc1ccc(OCc2cc(C(=O)N3CCCC(O)C3)no2)cn1 (stereo not given),-10%,0,u,18%,x
Fc1ccc(-c2cc(-c3ccccc3)nc(-n3cccn3)n2)cc1,u,23,u,1µM*,4
COc1ccc(/C=N\NC(=O)c2ccc([N+](=O)[O-])c(C)c2)cc1COc1ccccc1C(N)=O,2%,1,u,3%,x
O=c1c2c(C(F)(F)F)cc(C(F)(F)F)nc2[nH]n1-c1ccccc1,-4%,-4,26µM*,25%,-18
CC(=O)Nc1nonc1-c1nc2ccccc2n1CCC(C)C,-18%,7,u,13µM*,5
COc1cccc(C(=O)Nc2cccc(-c3ccccc3)c2)c1,-1%,-20,6%,74%,2
Cc1cc(Cl)c(C)c(S(=O)(=O)Oc2ccccc2NC(=O)CCC(=O)O)c1Cl,x,-4,-1%,x,x
CCOC(=O)C1=C(C)NC2=C(C(=O)CC(c3ccc(OC)c(OC)c3)C2)C1c1ccc(C)o1 (stereo not given),-7%,-13,u,-24%,-1
COC(=O)C(C(C)C)N(Cc1cc(OC)cc(OC)c1)S(=O)(=O)CCl (stereo not given),x,16,-19%,x,x
O=c1[nH]c2cc3c(cc2cc1C(c1nnnn1Cc1ccccc1)N1CCCCCC1)OCCO3 (stereo not given),u,4,u,4%,-1
CN(C)c1ccc(/C=C/c2cc[n+]([O-])cc2)cc1,-26%,-22,u,-31%,-2
COc1ccc(CN2CCN(Cc3cc4ccccc4o3)CC2CCO)cc1C (stereo not given),2%,19,-23%,-17%,0
C/C(Cn1nnc([N+](=O)[O-])n1)=N\NC(=O)c1ccc(O)cc1O,2.8µM*,-1,11%,0.5µM*,-36*
COc1ccc2nc(N3C(=O)/C(=C/c4ccccc4)NC3=S)sc2c1,1.4µM*,-27,3%,1.4µM*,1
Cc1ccccc1Cn1cc(NC(=O)c2cc3nc(-c4ccco4)cc(C(F)(F)F)n3n2)cn1,5%,-4,6.5µM*,14%,2
Cc1ccc(C2CC(=O)Oc3cc(C)c(Cl)c(C)c32)cc1 (stereo not given),u,x,x,27%,1
CCn1c2ccccc2c2cc(/C=N/NC(=O)c3ccc(O)cc3)ccc21,-19%,0,u,-2%,-1
Cc1cc(C)nc(SCC(=O)NC(=O)c2ccccc2O)n1,x,-8,0%,x,x
COc1ccc(OC)c(Nc2c3ccccc3nc3ccccc23)c1,u,-1,12µM*,u,1
COc1ccc(C/C(C)=N/NC(=S)Nc2ccc(Cl)cc2)cc1,u,-1,-4%,11µM*,1
O=C(c1cc(-c2ccc(Cl)cc2Cl)on1)N1CCCCCC1,u,-7,u,8.9µM*,1
O=C(NC(=S)Nc1cccc2cccnc12)c1ccccc1,6.3µM*,1,0%,2.2µM*,2
Cc1ccc(Cl)cc1NC(=O)C1CCCN1S(=O)(=O)c1ccc(-c2ccc(=O)[nH]n2)s1 (stereo not given),u,8,-26%,0%,-2
Cc1noc(C)c1C(=O)OCC(=O)Nc1ccccc1SCC#N,x,5,u,x,x
COc1ccc(Cl)cc1NC(=S)NCc1cccnc1,-6%,13,-4%,9%,2
SMILES,VP16 counter,TSHR antag,ELG1 DNA repair,RORgamma inh,FBPA coupling cs
Cc1cc(C)c2ccc(/C=N/O)nc2c1O,6.3µM*,2,6%,3.2µM*,-8
Cc1nc2ccccc2cc1C(=O)N/N=C/c1cccs1,u,-2,-9%,10µM*,2
COc1cc([N+](=O)[O-])ccc1N1C(=O)CC(Sc2nccc(C)n2)C1=O (stereo not given),u,4,-6%,u,1
CCOC(=O)C1CCCN(c2nc(C)nc3c2oc2ccccc23)C1 (stereo not given),u,-22,u,u,0
Cc1nnsc1C(=O)NNS(=O)(=O)c1cc(C(F)(F)F)cc(C(F)(F)F)c1,19%,-4,1%,11µM*,8
COc1ccc(CC2S/C(=N/N=C/c3ccc(O)cc3)NC2=O)cc1 (stereo not given),-5%,-1,u,-32%,3
COc1cc(/C=N/Nc2cccc3cccnc23)cc(OC)c1O,u,-19,u,10µM*,-1
Cc1cc(C(=O)NNc2ccc(C)c(C)c2)no1,12%,-9,8.2µM*,42%,-3
CSCCC(N)C(=O)O (stereo not given),-2%,x,x,1%,2
Nc1ncc(Br)cc1N=Cc1ccccc1,-3%,7,u,34%,-48*
COc1ccc(-c2nc(CS(=O)CC(=O)NCc3ccc(Cl)cc3)c(C)o2)cc1 (stereo not given),7%,1,-9%,8.9µM*,0
N#C/C(=C\c1ccco1)c1nc2ccccc2s1,u,-1,u,-43%,1
Cc1[nH]c2ccccc2c1CCNC(=O)c1ccc2c(c1[N+](=O)[O-])C(=O)c1ccccc1C2=O,u,-2,-3%,10µM*,-29
CCOC(=O)C1CCN(C(=O)CN(C)S(=O)(=O)c2ccc3c(c2)c(=O)n(C)c(=O)n3C)CC1,3%,5,0%,-10%,0
O=S(=O)(NC1CCCCCCC1)c1ccccc1,-7%,6,-2%,15%,-3
COc1ccc(-c2nnc(SCC(=O)Nc3ncc(C(F)(F)F)cc3Cl)n2CC(C)C)cc1,-16%,4,9%,-42%,1
COc1ccc(CNCC(=O)Nc2cc(C)nn2-c2nc(C)cc(C)n2)cc1OC,-1%,5,4%,-12%,2
Cc1cc(C)cc(NC(=O)CSc2nnnn2-c2cccnc2)c1,-4%,-2,2%,13%,0
CCCCCCOC(=O)C(C#N)c1nc2ccccc2nc1N1CCN(CC)CC1 (stereo not given),u,-10,-26%,10µM*,0
CC(C)CN1CC(COCc2ccccc2)Oc2ccccc2S1(=O)=O (stereo not given),x,2,u,x,x
CC(C)S(=O)(=O)c1cnc(-c2ccccn2)nc1N,-5%,-1,21%,-15%,2
O=C(c1ccco1)N1CCCC(c2nc(-c3ccc(S(=O)(=O)NCc4ccccc4)cc3)no2)C1 (stereo not given),u,-17,21µM*,64%,0
NS(=O)(=O)c1cccc(NC(=O)c2cc(-c3cccs3)nc3ccccc23)c1,-13%,-7,u,2%,1
COc1ccccc1CNC(=O)CCN=C1NS(=O)(=O)c2ccccc21,x,-10,8%,x,x
